Experimental data as given in PubChem BioAssay (NCATS).
Inconclusive results are not listed. Activity calls are given as the source filed them. Calls follow the shape of the dose curve; as a rule, active = well fitted curve in the direction sought with a large enough effect; inconclusive = small, poorly fitted or top-dose-only effect, or another doubt; inactive = no such curve, though single readings can be large; an effect the other way counts as inactive or inconclusive.

What was measured:
[1] = OV-SAHO Cancer Cell Toxicity qHTS against the NCATS CANVASS Library (AID 1347348); also: nearly all actives have a fitted effect of over 55% in size
Method in brief: (§1)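 Quantitative HTS format: an 11-concentration series was applied to 1000 cells/well following a 4-hour attachment. Cultures ran 72 hours before ATP luminescence detection by CellTiter-Glo.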

[2] = Panc-1005 Cancer Cell Toxicity qHTS against the NCATS CANVASS Library (AID 1347349); also: nearly all actives have a fitted effect of over 60% in size
Method in brief: as §1

[3] = SW1088 Cancer Cell Toxicity qHTS against the NCATS CANVASS Library (AID 1347350); settings: SW1088 viability, CellTiter-Glo luminescence, 72 h; at 38.3 µM (top of the series); also: nearly all actives have a fitted effect of over 75% in size
Method in brief: as §1

[4] = U-118MG Cancer Cell Toxicity qHTS against the NCATS CANVASS Library (AID 1347351)
Method in brief: as §1

[5] = COV-362 Cancer Cell Toxicity qHTS against the NCATS CANVASS Library (AID 1347352)
Method in brief: (§2)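 Cells were seeded at 1000 per well and allowed to settle 4 hours at 37 degrees C before pin transfer of compounds as an 11-point series. Viability was read by CellTiter-Glo luminescence after 72 hours' exposure.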

[6] = A2780 Cisplatin Sensitive Ovarian Cancer Cell Toxicity qHTS against the NCATS CANVASS Library (AID 1347353); settings: A2780 ovarian cancer viability, ATPLite luminescence, 72 h; at 46.1 µM (top of the series); also: nearly all actives have a fitted effect of over 60% in size
Method in brief: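 A2780 cisplatin-sensitive cells (750 per well) were seeded, left 4 h at 37 °C, then pin-dosed in an 11-point series. After 72 h at 37 °C/5% CO2, viability was measured as ATPLite luminescence.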

[7] = UWB1.289-WTBRCA1 Cancer Cell Toxicity qHTS against the NCATS CANVASS Library (AID 1347354); settings: UWB1.289-WTBRCA1 viability, CellTiter-Glo luminescence, 72 h; at 38.3 µM (top of the series)
Method in brief: as §2

[8] = HEK-293 Cancer Cell Toxicity qHTS against the NCATS CANVASS Library (AID 1347355); settings: HEK-293 viability, CellTiter-Glo luminescence, 72 h; at 46.1 µM (top of the series); also: nearly all actives have a fitted effect of over 65% in size
Method in brief: as §2

[9] = HPAF-II 24hr Apoptosis Induction qHTS against the NCATS CANVASS Library (AID 1347356)
Method in brief: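 HPAF-II cells (500/well) in DMEM + 10% FBS were treated with an 11-point compound series for 24 hours at 37 degrees C. Caspase-3/7 activity was then read by Caspase-Glo DEVD luminescence after 15 min.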

[10] = HEK293 18hr Apoptosis Induction qHTS against the NCATS CANVASS Library (AID 1347357)
Method in brief: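 HEK293 cells (500/well, DMEM + 10% FBS) treated with an 11-point series for 18 h at 37 degrees C. Caspase-3/7 activity read by Caspase-Glo luminescence after 15 min at room temperature.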

[11] = HPAF-II 12hr Apoptosis Induction qHTS against the NCATS CANVASS Library (AID 1347358)
Method in brief: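 HPAF-II cells (500/well, DMEM + 10% FBS) were exposed to compounds for 12 hours at 37 degrees C. Caspase-3/7 activity was then read by Caspase-Glo 3/7 luminescence after 15 min at room temperature.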

[12] = HEK293 24hr Apoptosis Induction qHTS against the NCATS CANVASS Library (AID 1347359)
Method in brief: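 HEK293 cells (500/well, DMEM + 10% FBS) were exposed to compounds in an 11-point series for 24 hours at 37 degrees C, then caspase-3/7 activity was read by Caspase-Glo DEVD luciferase luminescence after 15 min.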

[13] = HPAF-II 18hr Apoptosis Induction qHTS against the NCATS CANVASS Library (AID 1347360)
Method in brief: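 HPAF-II cells at 500/well were exposed for 18 h at 37 C to an 11-point compound series. Caspase-3/7 activity was read by Caspase-Glo luminescence after 15 min at RT.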

[14] = HEK293 12hr Apoptosis Induction qHTS against the NCATS CANVASS Library (AID 1347361)
Method in brief: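 HEK293 cells (500/well) were exposed to an 11-point qHTS concentration series for 12 hours at 37 degrees C. Caspase-3/7 activity was then read by DEVD-substrate luciferase luminescence after 15 min at room temperature.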

[15] = tested on: NAD(P)H diaphorase (Clostridium kluyveri); experiment: Diaphorse counterscreen qHTS: Assay Interference Panel against the NCATS CANVASS Library (AID 1347362)
Method in brief: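 Clostridium kluyveri diaphorase in PBS with 0.01% Tween-20 was preincubated 15 min at room temperature in the dark with compounds (11-point series). Resorufin fluorescence (ex 525/20, em 598/25) was read 5 min after adding resazurin/NADH.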

[16] = molecular target: Luciferin 4-monooxygenase (Photinus pyralis) (UniProt P08659); experiment: Firefly luciferase counterscreen qHTS: Assay Interference Panel against the NCATS CANVASS Library (AID 1347363)
Method in brief: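 Purified P. pyralis luciferase was added to compounds (11-point series) preincubated 15 min at room temperature with substrate containing 0.013 mM D-luciferin and 0.013 mM ATP; luminescence was read after 5 min.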

[17] = KB-8-5-11 Cancer Cell Toxicity qHTS against the NCATS CANVASS Library (AID 1347364); settings: KB-8-5-11 MDR cells viability, CellTiter-Glo, 72 h; at 46.1 µM (top of the series); also: nearly all actives have a fitted effect of over 75% in size
Method in brief: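 KB-8-5-11 cells (500/well) in DMEM + 10% FBS were exposed to compounds in an 11-point qHTS series for 72 hr at 37C, 5% CO2. Viability was read by CellTiter-Glo luminescence.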

[18] = KB-3-1 Cancer Cell Toxicity qHTS against the NCATS CANVASS Library (AID 1347366); settings: KB-3-1 viability, CellTiter-Glo luminescence, 72 h; at 46.1 µM (top of the series); also: nearly all actives have a fitted effect of over 75% in size
Method in brief: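 KB-3-1 cells (500/well) in DMEM with 10% FBS were exposed to compounds for 72 h at 37C. Viability was read by CellTiter-Glo luminescence.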

[19] = qHTS for ATAD5 Agonist screened against the NCATS CANVASS Library (AID 1347367);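 also: luciferase reporter driven by ATAD5 which rises upon DNA damage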
Method in brief: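 Luciferase reporter under ATAD5 control, stably integrated in HEK293T cells (2000/well). Compounds (11 points) incubated 16 h at 37C; viability read first by CellTiter-Fluor, then luminescence reporting ATAD5 activation. MMS positive control.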

[20] = MCF7 Cancer Cell Toxicity qHTS against the NCATS CANVASS Library (AID 1347369); settings: MCF7 viability, ATP luminescence (CellTiter-Glo), 72 h; at 46 µM (top of the series)
Method in brief: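 MCF7 cells (500/well) were exposed 72 h at 37 °C to compounds in an 11-point series. Viability was read as ATP content by CellTiterGlo luminescence.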

Measured: outcome

Chain of Luciferin 4-monooxygenase (Photinus pyralis) (P08659 whole entry, looked up): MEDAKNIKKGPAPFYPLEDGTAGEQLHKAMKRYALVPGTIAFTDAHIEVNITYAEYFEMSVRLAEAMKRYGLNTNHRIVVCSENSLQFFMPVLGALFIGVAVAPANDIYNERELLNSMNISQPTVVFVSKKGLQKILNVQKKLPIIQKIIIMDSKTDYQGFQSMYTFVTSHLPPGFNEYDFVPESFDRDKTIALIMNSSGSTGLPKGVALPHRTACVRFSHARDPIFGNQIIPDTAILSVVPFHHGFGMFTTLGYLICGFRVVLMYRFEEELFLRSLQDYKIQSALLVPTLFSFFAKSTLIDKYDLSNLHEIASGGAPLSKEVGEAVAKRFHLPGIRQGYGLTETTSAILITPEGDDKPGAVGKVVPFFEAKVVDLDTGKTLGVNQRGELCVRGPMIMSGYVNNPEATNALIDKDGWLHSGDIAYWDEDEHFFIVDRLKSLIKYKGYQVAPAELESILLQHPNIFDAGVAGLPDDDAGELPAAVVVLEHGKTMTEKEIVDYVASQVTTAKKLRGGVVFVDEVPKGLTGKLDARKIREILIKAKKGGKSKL

CN1CCC[C@@H]1c1cccnc1
inactive: all assays above
